The supplement of paper PMC10849652
The full data set covers some 7,900 targets. This sample favours those with a hit. About 0.6% of all pairs of compound and target were hits. Values without a mark were called inactive.

What was measured:
Test in all cases: log2 fold change, soluble protein after heating vs DMSO (PISA); higher = thermal stabilisation; K562 cells, 10 uM, 30 min; active = over 0.2 and 3.5 SD of the protein, either way, in both replicates (recomputed)
[1] = compound: CC[C@@H]1C(=O)N(C)c2cnc(Nc3ccc(C(=O)NC4CCN(C)CC4)cc3OC)nc2N1C1CCCC1
Summary of the method: (§1)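 Soluble protein was defined as the supernatant after 21,000xg for 90 min. It came from K562 cells at 2×10^6 cells/mL given 10 μM compound for 30 min, heated in aliquots for 3 min across 48°C-58°C, pooled, and extracted in PBS with 0.5% NP-40 at 4°C, and was quantified by TMTpro 16plex LC-MS/MS with equalised channel sums. Thermal stability against control samples, from duplicates, is reported as log2 fold change.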

volasertib = compound: CC[C@@H]1C(=O)N(C)c2cnc(Nc3ccc(C(=O)N[C@H]4CC[C@H](N5CCN(CC6CC6)CC5)CC4)cc3OC)nc2N1C(C)C [volasertib]
Summary of the method: as §1

[2] = compound: CC[C@H](C)N1C=C(C2=C(C=C(C=C21)C3=CN=C(C=C3)N4CCNCC4)C(=O)NCC5=C(C=C(NC5=O)C)C)C
Summary of the method: as §1

epoxomicin = compound: CC[C@H](C)[C@@H](C(=O)N[C@@H]([C@@H](C)O)C(=O)N[C@@H](CC(C)C)C(=O)[C@]1(CO1)C)NC(=O)[C@H]([C@@H](C)CC)N(C)C(=O)C [epoxomicin]
Summary of the method: as §1

[3] = compound: CCn1c(C(=O)N(C2CC2)C2CC2)cc2c3c(ncn3C)c(Nc3cc(C)n(C)n3)nc21
Summary of the method: as §1

[4] = compound: CN(C)CC(=O)Nc1ccc2[nH]c(=O)c3ccccc3c2c1
Summary of the method: as §1

rosiglitazone = compound: CN(CCOC1=CC=C(C=C1)C[C@H]2C(=O)NC(=O)S2)C3=CC=CC=N3 (racemic) [rosiglitazone]
Summary of the method: as §1

[5] = compound: CN1C2=C(C3=C1C(=O)N(N=C3)CC4=CC(=CC=C4)N)SC(=C2)S(=O)C
Summary of the method: as §1

saracatinib = compound: CN1CCN(CCOc2cc(OC3CCOCC3)c3c(Nc4c(Cl)ccc5c4OCO5)ncnc3c2)CC1 [saracatinib]
Summary of the method: as §1

sotrastaurin = compound: CN1CCN(c2nc(C3=C(c4c[nH]c5ccccc45)C(=O)NC3=O)c3ccccc3n2)CC1 [sotrastaurin]
Summary of the method: as §1

alvocidib = compound: CN1CC[C@H](c2c(O)cc(O)c3c(=O)cc(-c4ccccc4Cl)oc23)[C@H](O)C1 [alvocidib]
Summary of the method: as §1

[6] = compound: CNC(=O)C1=CC=CC=C1NC2=NC(=NC=C2Cl)NC3=C(C=C(C=C3)N4CCOCC4)OC
Summary of the method: as §1

defactinib = compound: CNC(=O)c1ccc(Nc2ncc(C(F)(F)F)c(NCc3nccnc3N(C)S(C)(=O)=O)n2)cc1 [defactinib]
Summary of the method: as §1

rucaparib = compound: CNCc1ccc(-c2[nH]c3cc(F)cc4c3c2CCNC4=O)cc1 [rucaparib]
Summary of the method: as §1

[7] = compound: CNc1nc(-c2ccc3c(N)n[nH]c3c2)cc(N2C[C@@H](C(=O)NC3CCCCC3)CC[C@H]2C)n1
Summary of the method: as §1

encorafenib = compound: COC(=O)N[C@@H](C)CNc1nccc(-c2cn(C(C)C)nc2-c2cc(Cl)cc(NS(C)(=O)=O)c2F)n1 [encorafenib]
Summary of the method: as §1

[8] = compound: COC(=O)[C@H](CCSC)NC(=O)C1=C(C=C(C=C1)NC[C@H](CS)N)C2=CC=CC=C2
Summary of the method: as §1

[9] = compound: CCn1cc(-c2ccnc3[nH]c(-c4cccc(CN(C)C)c4)cc23)c(-c2ccc(NC(=O)N(C)C)cc2)n1
Summary of the method: as §1

[10] = compound: CN1CCC(CNc2ccc3ncc(-c4cccc(OC(F)(F)F)c4)n3n2)CC1
Summary of the method: as §1

Tubastatin A = compound: CN1CCc2c(c3ccccc3n2Cc2ccc(C(=O)NO)cc2)C1 [Tubastatin A]
Summary of the method: as §1

Sequence of UniProt Q7Z4R8 (Q7Z4R8 whole entry, looked up): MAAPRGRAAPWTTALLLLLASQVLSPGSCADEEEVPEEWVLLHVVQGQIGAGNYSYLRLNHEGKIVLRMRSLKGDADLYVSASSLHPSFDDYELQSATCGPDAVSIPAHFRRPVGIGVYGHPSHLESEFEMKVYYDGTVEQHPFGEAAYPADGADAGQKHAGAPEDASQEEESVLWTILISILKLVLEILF
Sequence of UniProt Q9UJA2 (Q9UJA2 whole entry, looked up): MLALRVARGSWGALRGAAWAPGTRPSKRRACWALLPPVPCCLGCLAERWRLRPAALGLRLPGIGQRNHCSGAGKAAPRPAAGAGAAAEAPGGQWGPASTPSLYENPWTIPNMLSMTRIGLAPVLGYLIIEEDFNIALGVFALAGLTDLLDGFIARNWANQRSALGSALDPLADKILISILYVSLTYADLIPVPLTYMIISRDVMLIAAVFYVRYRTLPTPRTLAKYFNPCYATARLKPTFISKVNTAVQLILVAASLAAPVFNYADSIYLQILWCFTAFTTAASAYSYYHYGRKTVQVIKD
Sequence of UniProt Q13111 (Q13111 whole entry, looked up): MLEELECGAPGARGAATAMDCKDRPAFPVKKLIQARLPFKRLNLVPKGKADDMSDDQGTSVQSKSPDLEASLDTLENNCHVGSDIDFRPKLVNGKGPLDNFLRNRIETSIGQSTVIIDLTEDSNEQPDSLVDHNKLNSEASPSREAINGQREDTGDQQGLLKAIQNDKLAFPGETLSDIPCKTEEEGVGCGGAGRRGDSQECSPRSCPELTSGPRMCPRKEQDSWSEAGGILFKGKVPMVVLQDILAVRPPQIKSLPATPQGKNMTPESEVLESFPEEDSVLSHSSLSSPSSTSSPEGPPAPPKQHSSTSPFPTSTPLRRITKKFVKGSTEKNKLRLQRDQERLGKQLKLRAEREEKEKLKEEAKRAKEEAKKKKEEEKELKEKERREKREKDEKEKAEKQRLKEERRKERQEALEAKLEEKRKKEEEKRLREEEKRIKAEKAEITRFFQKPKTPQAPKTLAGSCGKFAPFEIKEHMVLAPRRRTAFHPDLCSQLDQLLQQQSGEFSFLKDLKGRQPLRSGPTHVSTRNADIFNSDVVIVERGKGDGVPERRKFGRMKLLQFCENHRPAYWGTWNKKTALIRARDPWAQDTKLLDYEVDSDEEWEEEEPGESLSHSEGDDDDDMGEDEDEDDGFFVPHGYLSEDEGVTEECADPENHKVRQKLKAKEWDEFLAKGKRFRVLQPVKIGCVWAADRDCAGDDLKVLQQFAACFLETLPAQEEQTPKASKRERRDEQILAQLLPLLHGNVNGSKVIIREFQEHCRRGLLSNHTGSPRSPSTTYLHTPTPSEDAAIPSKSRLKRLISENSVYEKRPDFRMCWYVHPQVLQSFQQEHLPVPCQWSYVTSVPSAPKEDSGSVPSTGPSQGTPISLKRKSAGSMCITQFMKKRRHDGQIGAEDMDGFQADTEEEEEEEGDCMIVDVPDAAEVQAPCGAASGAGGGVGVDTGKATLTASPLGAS
Sequence of UniProt Q5T655 (Q5T655 whole entry, looked up): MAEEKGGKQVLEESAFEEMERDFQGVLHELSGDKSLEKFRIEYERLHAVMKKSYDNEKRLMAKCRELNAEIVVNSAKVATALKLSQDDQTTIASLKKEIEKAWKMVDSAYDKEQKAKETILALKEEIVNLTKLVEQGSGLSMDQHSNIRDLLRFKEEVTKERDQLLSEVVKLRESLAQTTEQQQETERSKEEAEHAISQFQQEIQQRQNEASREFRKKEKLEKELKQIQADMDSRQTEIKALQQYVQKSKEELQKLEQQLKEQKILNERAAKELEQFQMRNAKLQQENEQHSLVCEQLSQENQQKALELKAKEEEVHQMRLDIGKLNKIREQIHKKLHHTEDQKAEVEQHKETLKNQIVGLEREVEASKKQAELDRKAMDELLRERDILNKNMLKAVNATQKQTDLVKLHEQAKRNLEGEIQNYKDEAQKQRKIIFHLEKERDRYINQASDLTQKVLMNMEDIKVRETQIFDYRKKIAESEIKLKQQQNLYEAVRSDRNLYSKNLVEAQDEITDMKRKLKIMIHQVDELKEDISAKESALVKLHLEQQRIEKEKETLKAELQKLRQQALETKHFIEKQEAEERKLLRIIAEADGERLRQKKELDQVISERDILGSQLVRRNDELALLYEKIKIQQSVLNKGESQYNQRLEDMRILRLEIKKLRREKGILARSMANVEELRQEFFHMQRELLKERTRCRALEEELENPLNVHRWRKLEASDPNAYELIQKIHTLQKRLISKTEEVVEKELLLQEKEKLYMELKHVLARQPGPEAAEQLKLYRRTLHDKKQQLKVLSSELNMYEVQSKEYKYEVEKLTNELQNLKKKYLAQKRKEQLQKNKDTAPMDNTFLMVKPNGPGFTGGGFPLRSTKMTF
Sequence of UniProt Q69YH5 (Q69YH5 whole entry, looked up): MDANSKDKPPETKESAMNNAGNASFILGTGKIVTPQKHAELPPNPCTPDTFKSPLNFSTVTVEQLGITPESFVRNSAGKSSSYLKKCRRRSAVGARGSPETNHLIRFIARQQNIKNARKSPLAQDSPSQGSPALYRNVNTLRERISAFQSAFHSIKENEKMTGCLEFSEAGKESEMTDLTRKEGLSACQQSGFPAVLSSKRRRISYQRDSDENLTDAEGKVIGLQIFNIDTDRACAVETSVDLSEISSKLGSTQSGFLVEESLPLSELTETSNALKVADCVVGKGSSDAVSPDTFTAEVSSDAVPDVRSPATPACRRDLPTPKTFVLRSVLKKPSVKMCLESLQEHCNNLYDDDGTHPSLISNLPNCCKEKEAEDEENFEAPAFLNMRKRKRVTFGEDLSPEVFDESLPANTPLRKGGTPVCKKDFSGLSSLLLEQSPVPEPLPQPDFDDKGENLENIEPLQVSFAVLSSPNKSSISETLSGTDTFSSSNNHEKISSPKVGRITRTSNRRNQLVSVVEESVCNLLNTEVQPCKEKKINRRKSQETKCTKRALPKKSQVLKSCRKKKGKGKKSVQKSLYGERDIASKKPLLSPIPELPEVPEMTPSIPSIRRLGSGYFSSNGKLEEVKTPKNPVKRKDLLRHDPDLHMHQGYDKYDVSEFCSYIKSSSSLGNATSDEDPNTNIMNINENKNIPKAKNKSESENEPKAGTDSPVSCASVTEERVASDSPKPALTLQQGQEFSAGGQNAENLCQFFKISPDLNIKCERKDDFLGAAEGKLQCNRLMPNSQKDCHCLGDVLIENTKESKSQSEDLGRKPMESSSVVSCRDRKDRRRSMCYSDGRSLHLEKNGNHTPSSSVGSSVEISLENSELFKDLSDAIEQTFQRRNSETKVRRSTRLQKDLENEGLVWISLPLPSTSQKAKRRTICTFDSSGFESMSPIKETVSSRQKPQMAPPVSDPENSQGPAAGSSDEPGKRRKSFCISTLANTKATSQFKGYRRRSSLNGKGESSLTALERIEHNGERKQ
Sequence of UniProt Q53ET0 (Q53ET0 whole entry, looked up): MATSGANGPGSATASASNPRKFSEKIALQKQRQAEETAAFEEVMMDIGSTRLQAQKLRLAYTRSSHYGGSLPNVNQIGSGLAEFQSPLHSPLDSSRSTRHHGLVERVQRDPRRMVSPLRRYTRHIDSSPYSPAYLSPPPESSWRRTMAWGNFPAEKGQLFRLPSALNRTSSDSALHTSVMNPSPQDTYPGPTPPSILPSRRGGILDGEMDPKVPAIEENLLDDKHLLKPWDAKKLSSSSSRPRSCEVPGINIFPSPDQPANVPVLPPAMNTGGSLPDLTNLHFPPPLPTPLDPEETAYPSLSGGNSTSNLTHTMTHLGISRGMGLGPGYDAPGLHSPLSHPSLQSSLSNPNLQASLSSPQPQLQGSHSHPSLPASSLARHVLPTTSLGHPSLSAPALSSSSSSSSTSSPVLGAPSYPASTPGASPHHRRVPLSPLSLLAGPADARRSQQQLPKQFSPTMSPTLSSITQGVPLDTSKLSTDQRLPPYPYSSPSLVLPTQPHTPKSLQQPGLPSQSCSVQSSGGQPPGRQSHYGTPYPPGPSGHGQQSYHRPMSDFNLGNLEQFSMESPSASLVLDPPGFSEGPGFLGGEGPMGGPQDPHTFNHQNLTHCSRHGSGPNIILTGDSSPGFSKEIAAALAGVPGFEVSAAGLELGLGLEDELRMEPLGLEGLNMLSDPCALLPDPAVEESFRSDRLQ
Sequence of UniProt P11802 (P11802 whole entry, looked up): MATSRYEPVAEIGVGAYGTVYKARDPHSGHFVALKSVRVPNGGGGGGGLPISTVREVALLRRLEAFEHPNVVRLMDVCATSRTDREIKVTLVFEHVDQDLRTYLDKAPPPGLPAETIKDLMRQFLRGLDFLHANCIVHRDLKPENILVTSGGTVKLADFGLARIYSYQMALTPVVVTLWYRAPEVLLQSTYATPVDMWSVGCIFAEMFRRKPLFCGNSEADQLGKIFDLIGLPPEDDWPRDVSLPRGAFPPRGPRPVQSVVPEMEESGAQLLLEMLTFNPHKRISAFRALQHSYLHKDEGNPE
Sequence of UniProt Q92828 (Q92828 whole entry, looked up): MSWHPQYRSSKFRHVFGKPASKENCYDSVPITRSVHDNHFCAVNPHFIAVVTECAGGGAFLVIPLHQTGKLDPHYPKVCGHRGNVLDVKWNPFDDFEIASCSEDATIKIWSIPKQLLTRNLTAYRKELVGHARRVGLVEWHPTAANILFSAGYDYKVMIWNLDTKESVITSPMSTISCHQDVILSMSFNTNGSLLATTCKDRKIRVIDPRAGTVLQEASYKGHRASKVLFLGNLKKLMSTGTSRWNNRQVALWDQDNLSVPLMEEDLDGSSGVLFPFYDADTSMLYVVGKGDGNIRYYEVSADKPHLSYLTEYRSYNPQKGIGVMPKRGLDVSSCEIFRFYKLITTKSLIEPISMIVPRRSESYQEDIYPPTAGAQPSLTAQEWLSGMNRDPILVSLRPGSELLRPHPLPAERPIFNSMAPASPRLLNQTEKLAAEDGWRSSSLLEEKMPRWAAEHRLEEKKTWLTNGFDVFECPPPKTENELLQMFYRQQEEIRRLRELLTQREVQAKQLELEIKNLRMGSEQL

Target	log2 fold change [1]	log2 fold change (volasertib)	log2 fold change [2]	log2 fold change (epoxomicin)	log2 fold change [3]	log2 fold change [4]	log2 fold change (rosiglitazone)	log2 fold change [5]	log2 fold change (saracatinib)	log2 fold change (sotrastaurin)	log2 fold change (alvocidib)	log2 fold change [6]	log2 fold change (defactinib)	log2 fold change (rucaparib)	log2 fold change [7]	log2 fold change (encorafenib)	log2 fold change [8]	log2 fold change [9]	log2 fold change [10]	log2 fold change (Tubastatin A)
CDK4 (UniProt P11802)	0.16	0.071	0.117	0.16	-0.018	-0.085	0	0.146	-0.03	-0.028	0.098	0.07	-0.039	0.051	-0.057	-0.008	-0.07	–	–	–
CRLS1 (UniProt Q9UJA2)	0.029	0.026	0.001	–	-0.024	-0.024	–	-0.006	0.144	-0.282	0.02	0.043	-0.088	-0.088	-0.052	0.004	0.067	0.052	0.09	-0.079
CDCA2 (UniProt Q69YH5)	0.193	0.275	-0.131	-0.025	0.015	-0.038	–	–	–	-0.148	0.008	-0.152	-0.063	0.011	–	0.318	-0.03	0.152	0.205	0.217
CFAP58 (UniProt Q5T655)	-0.353	-0.04	–	–	–	–	–	–	–	–	–	–	–	-1.21 (active)	–	0.265	–	-0.112	-0.272	–
CASP10 isoform 4 (UniProt Q92851)	-0.091	-0.582 (active)	0.015	0.004	–	-0.016	-0.093	0.023	0.034	-0.138	-0.116	–	0.028	0.111	0.04	0.164	-0.039	0.121	-0.331	0.127
C6orf120 (UniProt Q7Z4R8)	0.066	-0.101	0.019	–	0.095	-0.155	0.06	-0.245	-0.097	0.008	–	-0.145	0.024	0.127	0.041	0.074	-0.045	–	–	0.041
CORO2A (UniProt Q92828)	0.164	-0.075	0.01	–	-0.016	-0.038	0.011	-0.022	0.016	0.015	-0.021	0.053	-0.015	-0.266	-0.097	0.21	-0.028	0	-0.096	-0.055
CHAF1A (UniProt Q13111)	0.025	-0.021	0.036	-0.039	-0.078	–	-0.018	0.158	0.008	0.004	0.041	0.133	–	0.198	-0.125	0.094	–	0.064	0.051	–
CRTC2 (UniProt Q53ET0)	0.014	0.016	0.061	0.098	-0.023	-0.009	-0.043	–	–	-0.09	–	-0.269	-0.218	0.053	–	-0.026	-0.103	–	–	-0.031
CLN8 (UniProt Q9UBY8)	0.069	0.001	0.077	–	-0.101	0.145	0.327	0.135	0.073	0.107	0.061	0.022	-0.062	-0.061	-0.292	-0.117	0.05	0.005	0.191	-0.225
